In PubChem BioAssay AID1159580 (chemical genetic matrix, 2015):
The campaign covered roughly 5,500 compounds. About 2,000 (36%) were called active. Inconclusive results (about 18%) are left out. Rule as the data show it: active = normalized growth mostly below about 0.91 (no sharp cut-off); inconclusive = no clear call, values can overlap the other calls; inactive = mostly above about 0.92. Some of the results follow.

Experiment: chemical genetic growth profiling, strain panel (AID 1159580);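 also: tested at 20 µM; growth read once vehicle control cultures reached saturation at 30 °C; 1 = growth at the plate median or of vehicle wells; lower values mean less growth of the strain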
Details: growth OD

Measured: normalized growth

COc1ccc(-c2cc(=O)c3c(OC(C)=O)cc(OC(C)=O)cc3o2)cc1
inactive: S. cerevisiae deletion strains, locus YJR066W, strain TOR1, hits give low values 0.922 | S. cerevisiae deletion strains, locus YJR075W, strain HOC1, hits give low values 0.946 | S. cerevisiae deletion strains, locus YKL009W, strain mrt4, hits give low values 0.994 | S. cerevisiae deletion strains, locus YKL068W, hits give low values 0.972 | S. cerevisiae deletion strains, locus YKL085W, strain MDH1 (second series), hits give low values 0.968 | S. cerevisiae deletion strains, locus YKL085W, strain MDH1, hits give low values 0.968 | S. cerevisiae deletion strains, locus YKL160W, strain elf1, hits give low values 0.974 | S. cerevisiae deletion strains, locus YKL190W, strain CNB1, hits give low values 0.967 | S. cerevisiae deletion strains, locus YKR001C, strain vps1, hits give low values 0.941 | S. cerevisiae deletion strains, locus YKR026C, strain gcn3, hits give low values 0.985 | S. cerevisiae deletion strains, locus YKR091W, strain srl3, hits give low values 0.999 | S. cerevisiae deletion strains, locus YLL001W, strain dnm1, hits give low values 0.937 | S. cerevisiae deletion strains, locus YLL026W, hits give low values 0.985 | S. cerevisiae deletion strains, locus YLL041C, strain sdh2, hits give low values 0.992 | S. cerevisiae deletion strains, locus YLR027C, strain aat2, hits give low values 0.984 | S. cerevisiae deletion strains, locus YLR039C, strain RIC1, hits give low values 0.824 | S. cerevisiae deletion strains, locus YLR058C, strain SHM2, hits give low values 0.957 | S. cerevisiae deletion strains, locus YLR102C, strain apc9, hits give low values 0.959 | S. cerevisiae deletion strains, locus YLR221C, strain rsa3, hits give low values 0.973 | S. cerevisiae deletion strains, locus YLR258W, strain gsy2, hits give low values 0.971 | S. cerevisiae deletion strains, locus YLR262C, strain YPT6 (second series), hits give low values 0.914 | S. cerevisiae deletion strains, locus YLR262C, strain YPT6, hits give low values 0.807 | S. cerevisiae deletion strains, locus YLR268W, strain sec22, hits give low values 0.964 | S. cerevisiae deletion strains, locus YLR320W, strain mms22, hits give low values 0.965 | S. cerevisiae deletion strains, locus YLR330W, strain CHS5, hits give low values 0.929 | S. cerevisiae deletion strains, locus YLR342W, strain FKS1 (second series), hits give low values 1.01 | S. cerevisiae deletion strains, locus YLR342W, strain FKS1, hits give low values 1 | S. cerevisiae deletion strains, locus YLR357W, strain rsc2, hits give low values 0.894 | S. cerevisiae deletion strains, locus YLR370C, strain arc18, hits give low values 0.992 | S. cerevisiae deletion strains, locus YLR371W, strain rom2, hits give low values 0.952 | S. cerevisiae deletion strains, locus YLR384C, strain iki3, hits give low values 0.981 | S. cerevisiae deletion strains, locus YML016C, strain PPZ1, hits give low values 0.924 | S. cerevisiae deletion strains, locus YML032C, strain rad52, hits give low values 0.964 | S. cerevisiae deletion strains, locus YML120C, strain ndi1, hits give low values 0.973 | S. cerevisiae deletion strains, locus YML124C, strain tub3, hits give low values 0.958 | S. cerevisiae deletion strains, locus YMR058W, strain fet3, hits give low values 0.983 | S. cerevisiae deletion strains, locus YMR078C, strain ctf18, hits give low values 0.963 | S. cerevisiae deletion strains, locus YMR125W, strain sto1, hits give low values 0.965 | S. cerevisiae deletion strains, locus YMR129W, hits give low values 0.981 | S. cerevisiae deletion strains, locus YMR205C, strain PFK2, hits give low values 0.976 | S. cerevisiae deletion strains, locus YMR223W, strain ubp8, hits give low values 0.946 | S. cerevisiae deletion strains, locus YMR231W, strain pep5, hits give low values 0.994 | S. cerevisiae deletion strains, locus YMR307W, strain GAS1, hits give low values 0.913 | S. cerevisiae deletion strains, locus YNL067W, strain RPL9B, hits give low values 0.945 | S. cerevisiae deletion strains, locus YNL183C, strain NPR1, hits give low values 0.84 | S. cerevisiae deletion strains, locus YNL209W, strain ssb2, hits give low values 0.996 | S. cerevisiae deletion strains, locus YNL233W, strain BNI4, hits give low values 0.89 | S. cerevisiae deletion strains, locus YNL248C, strain rpa49, hits give low values 0.955 | S. cerevisiae deletion strains, locus YNL250W, strain rad50, hits give low values 0.958 | S. cerevisiae deletion strains, locus YNL271C, strain bni1, hits give low values 0.986 | S. cerevisiae deletion strains, locus YNL298W, strain CLA4, hits give low values 0.968 | S. cerevisiae deletion strains, locus YNL322C, strain KRE1 (second series), hits give low values 0.952 | S. cerevisiae deletion strains, locus YNR049C, strain mso1, hits give low values 0.992 | S. cerevisiae deletion strains, locus YNR052C, strain pop2, hits give low values 0.949 | S. cerevisiae deletion strains, locus YOL006C, strain TOP1, hits give low values 0.97 | S. cerevisiae deletion strains, locus YOL012C, strain htz1 0.936 | S. cerevisiae deletion strains, locus YOL147C, strain pex11, hits give low values 0.945 | S. cerevisiae deletion strains, locus YOR001W, strain rrp6, hits give low values 0.967 | S. cerevisiae deletion strains, locus YOR061W, strain CKA2, hits give low values 1 | S. cerevisiae deletion strains, locus YOR069W, strain VPS5, hits give low values 0.959 | S. cerevisiae deletion strains, locus YOR070C, strain gyp1, hits give low values 0.999 | S. cerevisiae deletion strains, locus YOR080W, strain dia2, hits give low values 0.989 | S. cerevisiae deletion strains, locus YOR083W, strain WHI5, hits give low values 0.984 | S. cerevisiae deletion strains, locus YOR106W, strain vam3, hits give low values 0.988 | S. cerevisiae deletion strains, locus YOR136W, strain idh2, hits give low values 0.978 | S. cerevisiae deletion strains, locus YOR144C, strain elg1, hits give low values 0.961 | S. cerevisiae deletion strains, locus YOR184W, strain ser1, hits give low values 0.982 | S. cerevisiae deletion strains, locus YOR231W, strain MKK1, hits give low values 0.876 | S. cerevisiae deletion strains, locus YOR265W, strain rbl2, hits give low values 0.99 | S. cerevisiae deletion strains, locus YOR270C, strain vph1, hits give low values 0.889 | S. cerevisiae deletion strains, locus YOR290C, strain snf2, hits give low values 0.949 | S. cerevisiae deletion strains, locus YOR316C, strain cot1, hits give low values 0.942 | S. cerevisiae deletion strains, locus YPL051W, strain arl3, hits give low values 0.954 | S. cerevisiae deletion strains, locus YPL055C, strain LGE1, hits give low values 0.906 | S. cerevisiae deletion strains, locus YPL078C, strain atp4, hits give low values 0.967 | S. cerevisiae deletion strains, locus YPL106C, strain sse1, hits give low values 0.922 | S. cerevisiae deletion strains, locus YPL240C, strain hsp82, hits give low values 0.987 | S. cerevisiae deletion strains, locus YPL241C, strain CIN2, hits give low values 0.973 | S. cerevisiae deletion strains, locus YPR119W, strain clb2, hits give low values 0.958 | S. cerevisiae deletion strains, locus YPR141C, strain kar3, hits give low values 0.953 | S. cerevisiae deletion strains, locus YPR163C, strain tif3, hits give low values 0.981 | S. cerevisiae deletion strains, locus YPR167C, strain met16, hits give low values 0.946 | S. cerevisiae deletion strains, strain wtn01, hits give low values 0.987 | S. cerevisiae strains, strain wild type, hits give low values 0.971
active: S. cerevisiae deletion strains, locus YLR113W, strain HOG1, hits give low values 0.805 | S. cerevisiae deletion strains, locus YLR418C, strain cdc73, hits give low values 0.685 | S. cerevisiae deletion strains, locus YNL071W, strain lat1, hits give low values 0.893 | S. cerevisiae deletion strains, locus YNL307C, strain MCK1, hits give low values 0.878 | S. cerevisiae deletion strains, locus YPL256C, strain CLN2, hits give low values 0.756
